Binding signal data for 54 sequences are collected here from publication PMC10726135, “HNF4α isoforms regulate the circadian balance between carbohydrate and lipid metabolism in the liver”.

Over roughly 18,000 sequences, “log2 normalized intensity” has its median near 0.39; the highest 2% begin near 6.6. The list comes from a sample in which the highest values are over-represented; it also holds similar and randomly drawn sequences.

The assay deals with T1, HNF4alpha2 (COS-7 nuclear extract) (Homo sapiens, UniProt P41235 1-474).
T1 sequence: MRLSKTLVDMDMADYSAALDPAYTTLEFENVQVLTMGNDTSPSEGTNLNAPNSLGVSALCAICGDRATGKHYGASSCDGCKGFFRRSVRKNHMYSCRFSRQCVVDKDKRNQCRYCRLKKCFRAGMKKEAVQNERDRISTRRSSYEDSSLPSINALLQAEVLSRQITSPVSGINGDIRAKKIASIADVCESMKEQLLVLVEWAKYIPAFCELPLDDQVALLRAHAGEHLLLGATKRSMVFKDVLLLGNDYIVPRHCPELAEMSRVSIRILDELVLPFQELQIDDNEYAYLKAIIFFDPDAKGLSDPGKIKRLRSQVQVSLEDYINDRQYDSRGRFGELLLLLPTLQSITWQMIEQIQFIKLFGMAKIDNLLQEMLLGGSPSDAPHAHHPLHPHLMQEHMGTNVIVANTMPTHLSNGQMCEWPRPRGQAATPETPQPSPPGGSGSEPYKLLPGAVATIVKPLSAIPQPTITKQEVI
The experiment in a line: protein-binding microarray; COS-7 nuclear extract on double-stranded Agilent 4x180k PBM; binding buffer, salt, pH and temperature not given in the material; high values mean tight binding. The settings on record: chain copies: 2; label: 3' end of strand 1 on the slide; dsDNA, one strand shown. Put shortly: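 A custom Agilent SurePrint G3 4x180k array, spotted in quadruplicate with ~44,000 test sequences as ~60-nt oligonucleotides made double-stranded, was incubated with nuclear extracts. The extracts came from COS-7 cells transiently transfected by CaPO4 with a human HNF4α isoform expression vector. Bound HNF4α was imaged on an Agilent G2565CA scanner at 2-µm resolution, and the binding signal was taken as Agilent software's background-corrected, normalized gProcessedSignal.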
With “ATCACTGAAGCGACCCCTCGAGGCAACCTTGCCTAGGGAGATTAGAGTATCGGTCGA”, the binding signal was determined as 1.12 log2 normalized intensity.

“GGCTGATGACCTTTGACTGAGATGGGAGCAGCCTAGGGAGATTAGAGTATCGGTCGA”: the binding signal is 4.03 log2 normalized intensity. With “AGCCCCACAGAGCAAAGGTCATGCATAGAAGCCTAGGGAGATTAGAGTATCGGTCGA” the figure was 4.52 log2 normalized intensity. Consider “ACTTTGACCTTGGCACTGAAGAATGTCTAAGCCTAGGGAGATTAGAGTATCGGTCGA”, for which the binding signal was 1.8 log2 normalized intensity. The same measure for “TATGTGGTGGAATGGAAAGAATATGAACTTGCCTAGGGAGATTAGAGTATCGGTCGA”: 1.66 log2 normalized intensity; for “ATGCAAAGCCCTGGCTGACCTTTAGCCTGGGCCTAGGGAGATTAGAGTATCGGTCGA”: 6.54 log2 normalized intensity. With “TTCCTGCATTAACATCAACATGGACTTTGAGCCTAGGGAGATTAGAGTATCGGTCGA” the figure was 8.62 log2 normalized intensity; with “CTTTGCTCCCACCCTGCAATTCCCCTGGGCGCCTAGGGAGATTAGAGTATCGGTCGA”, 3.29 log2 normalized intensity.

Consider “AGATGGTCTCAGGTGGAGATAAGGAATTTGGCCTAGGGAGATTAGAGTATCGGTCGA”, for which the binding signal worked out at -0.171 log2 normalized intensity. With “CTCACAGAGTGGAGTCTTCCGTTTGATAGAGCCTAGGGAGATTAGAGTATCGGTCGA” the figure was -0.436 log2 normalized intensity. With “GTATCTCTTCGCCTTGCTTATCTGGGAGGGGCCTAGGGAGATTAGAGTATCGGTCGA” the figure was -0.214 log2 normalized intensity; with “GGAATGTCTGACCAACCTGTCCAAAGGTCAGCCTAGGGAGATTAGAGTATCGGTCGA”, 7.66 log2 normalized intensity; with “CTTTCTATCAGCTCTCCGTGGACTTTGCCCGCCTAGGGAGATTAGAGTATCGGTCGA”, 9.49 log2 normalized intensity. With “TTCTTTTTTTTTTTTTTTTTTTTTTGAGATGCCTAGGGAGATTAGAGTATCGGTCGA” the figure was 3 log2 normalized intensity.

With “AACTTCTTATCACTTGGTGGACATGGTTCAGCCTAGGGAGATTAGAGTATCGGTCGA”, the binding signal stood at 2.02 log2 normalized intensity. Turning to “CGCCGGGCGCCGCTCTGAGTGACCTTTCACGCCTAGGGAGATTAGAGTATCGGTCGA”, the binding signal was determined as 4.57 log2 normalized intensity. The same measure for “ATAGCAAAAGTGACCTTTGCTCCAGTTCCCGCCTAGGGAGATTAGAGTATCGGTCGA”: 7.8 log2 normalized intensity; for “CACCCAGAACTTTGACCGTTTGATTATTTGGCCTAGGGAGATTAGAGTATCGGTCGA”: 2.56 log2 normalized intensity; for “CTCTGAGATTCGGTGAGGGATTGTTTAGGTGCCTAGGGAGATTAGAGTATCGGTCGA”: 0.957 log2 normalized intensity.

On to “AGAGTGAGCAGCACTTTTGGAGTTTGACCTGCCTAGGGAGATTAGAGTATCGGTCGA”, for which the binding signal stood at 7.73 log2 normalized intensity. With “TTGGCAGATTAGATATATCTGTACTCAAACGCCTAGGGAGATTAGAGTATCGGTCGA” the figure was 1.27 log2 normalized intensity.

Regarding “ACTCAGGATACCTAAGCCCCATGCTGATAAGCCTAGGGAGATTAGAGTATCGGTCGA”, the binding signal is 1.32 log2 normalized intensity. With “GGGGTCAAAGTCCCCTGAGCTTGAGTCCATGCCTAGGGAGATTAGAGTATCGGTCGA” the figure was 5.36 log2 normalized intensity; with “AGCCTTATTCTTTGATCTCTTATCACCCTGGCCTAGGGAGATTAGAGTATCGGTCGA”, 1.86 log2 normalized intensity; with “AGGAGGCACTGATAAGCGTATTTCAACCTTGCCTAGGGAGATTAGAGTATCGGTCGA”, 0.384 log2 normalized intensity. “GGAATGAGCAGGAACCTTGTGGTGGTGAAAGCCTAGGGAGATTAGAGTATCGGTCGA”: the binding signal turned out to be 1.01 log2 normalized intensity. The same measure for “GATGGAGATCATCCTGCAGTTCCTGATCTTGCCTAGGGAGATTAGAGTATCGGTCGA”: -0.826 log2 normalized intensity; for “AAAACATATTTGCATAATGGAGCAAAGGTCGCCTAGGGAGATTAGAGTATCGGTCGA”: 5.4 log2 normalized intensity; for “GTGGGCAAGTTATCTCGGGGTGGCATGTATGCCTAGGGAGATTAGAGTATCGGTCGA”: 1.14 log2 normalized intensity. With “AAAGCCTAGGCTCCAGGGCACTGCCCTTTGGCCTAGGGAGATTAGAGTATCGGTCGA” the figure was 3 log2 normalized intensity; with “ATCAAGGATTTTTTCTTGGACTTTGGTCATGCCTAGGGAGATTAGAGTATCGGTCGA”, 8.1 log2 normalized intensity. Take “GAGGACTTTGGCCTTTTGTGAGATATGGACGCCTAGGGAGATTAGAGTATCGGTCGA”: the binding signal worked out at 3.45 log2 normalized intensity.

As to “CTAGGCTCCAGGGCACTGCCCTTTGGAACCGCCTAGGGAGATTAGAGTATCGGTCGA”, the binding signal was 6.71 log2 normalized intensity. “TGTCTTCTGACCTTTGGCAATATCTCCCAGGCCTAGGGAGATTAGAGTATCGGTCGA”: the binding signal turned out to be 3.48 log2 normalized intensity. With “GCTGTCTACTCTGGGGGTCAGCAATGGTAAGCCTAGGGAGATTAGAGTATCGGTCGA” the figure was 1.8 log2 normalized intensity; with “GCCTAAGCAGGGCTAGACTTTAACCCCCTTGCCTAGGGAGATTAGAGTATCGGTCGA”, 5.53 log2 normalized intensity; with “CCACTGGTGTAAGCTCTGGAGTCCAAAGGTGCCTAGGGAGATTAGAGTATCGGTCGA”, 3.79 log2 normalized intensity. In the case of “GTGGTCATGTAGGTGTCTCAGGAATGTCCTGCCTAGGGAGATTAGAGTATCGGTCGA”, the binding signal was 1.85 log2 normalized intensity. The same measure for “CTGGCAGCACCTGAAGAATTTGGACTTTGCGCCTAGGGAGATTAGAGTATCGGTCGA”: 7.7 log2 normalized intensity; for “GGCCTTTGGACCCAGACTGAATCACACTACGCCTAGGGAGATTAGAGTATCGGTCGA”: 3.76 log2 normalized intensity; for “GGGTCAGAACCTGCCCATGACCTTTGGACTGCCTAGGGAGATTAGAGTATCGGTCGA”: 11.1 log2 normalized intensity. With “GTAGGGCCAATCTCTGGCATGTATTTATCAGCCTAGGGAGATTAGAGTATCGGTCGA” the figure was 0.384 log2 normalized intensity. “AATCCCTTAGGCTTTTGCACTTTACTCAGAGCCTAGGGAGATTAGAGTATCGGTCGA”: the binding signal was 3.14 log2 normalized intensity. The same measure for “GGCAAAACACCCCTTTCACTTCTTCCCCTCGCCTAGGGAGATTAGAGTATCGGTCGA”: 3.8 log2 normalized intensity. “CTACTACTTGACCTTTGAAACATATCCAGAGCCTAGGGAGATTAGAGTATCGGTCGA”: the binding signal was 5.48 log2 normalized intensity. With “TTGGACTTTGTACATTCCAAATACGATAATGCCTAGGGAGATTAGAGTATCGGTCGA”, the binding signal is 5.36 log2 normalized intensity. The same measure for “CCTAAAATTGACCTTTGATCACTCATGGGCGCCTAGGGAGATTAGAGTATCGGTCGA”: 8.21 log2 normalized intensity; for “TTCCCTCATGATTTAGTAAGTTCAAGAAGAGCCTAGGGAGATTAGAGTATCGGTCGA”: 0.956 log2 normalized intensity; for “ACAGTAGACTTTTTTTTTCTTAATTGCCCTGCCTAGGGAGATTAGAGTATCGGTCGA”: 2.84 log2 normalized intensity. With “GAACTTTGACTTATTTAGTAGTGGCAAGAGGCCTAGGGAGATTAGAGTATCGGTCGA”, the binding signal stood at 2.7 log2 normalized intensity. The same measure for “TCAGGCCATTTCACCTTTGCCCTGTCAGTCGCCTAGGGAGATTAGAGTATCGGTCGA”: 5.88 log2 normalized intensity; for “CCCTGCAGTCCTCTGCTTATCTGGCCTGCTGCCTAGGGAGATTAGAGTATCGGTCGA”: -0.935 log2 normalized intensity; for “GAGAGAATGACCCTTGCTTGACCCATTATGGCCTAGGGAGATTAGAGTATCGGTCGA”: 2.36 log2 normalized intensity. With “GTTCAATGCTTCAGTGAGCCTTGACCTTCAGCCTAGGGAGATTAGAGTATCGGTCGA” the figure was 4.09 log2 normalized intensity.
